Assay outcomes deposited in PubChem BioAssay by National Center for Advancing Translational Sciences (NCATS).
SARS PLpro yeast – inhibitors of SARS-CoV papain-like protease in yeast. S. cerevisiae expressing SARS-CoV PLpro, growth rescue. Potency, µM (doses to about 32.9 µM), usual class: activators. 330,000 tested, 0.19% active; calls by dose curve; also: nearly all actives have a fitted effect of over 55% in size
FMDV inh – foot and mouth disease virus antiviral activity | Potency, µM (highest dose often 57.9 µM), most hits filed as inhibitors | 410,000 tested, 1.2% active | FMDV antiviral cell-based qHTS | AID 1159524; calls by dose curve; tested in HEK293T cells; also: read-out not given here; nearly all actives have a fitted effect of over 45% in size
LASV entry inh – Lassa virus entry inhibition | AID 540256 | 300,000 tested, 1.2% active | Lassa virus pseudotype entry inhibition, cell reporter | Potency, µM (doses to about 37.9 µM), actives largely listed as inhibitors; calls by dose curve; tested in HEK293 cells; also: nearly all actives have a fitted effect of over 50% in size
HCV inhibitor – HCV inhibition; Huh7.5.1 HCVcc-Cre infection, luciferase reporter, 44 h; Potency, µM (doses to about 41.8 µM), most hits filed as inhibitors; 340,000 tested, 3.4% active; AID 651820; active = well fitted inhibition curve with a large enough effect; inconclusive = small, poorly fitted or top-dose-only effect, or another doubt; inactive = no such curve, though single readings can be large or run the other way
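A cell-based infection assay in which seeded cells (1,000 per well) receive test compound after 4 h, are inoculated with HCVcc-Cre at approximately 0.5 moi, and are incubated 44 h before luminescence detection.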
Marburg entry inh – inhibitors of Marburg virus binding or cell entry. Marburg virus pseudotyped entry inhibition, cell reporter. Potency, µM (series often up to 37.8 µM), usual class: inhibitors. 300,000 tested, 1.8% active. AID 540276; calls by dose curve; tested in HEK293 cells
HCMV antiviral – inhibitors of human cytomegalovirus; HFF cells, HCMV-luciferase reporter, 72 h; active compounds read low; activity change, negative = inhibition, % at 57.5 µM; 410,000 tested, 4.5% active; AID 1259415; in the data active = activity change below about -60%; inconclusive = no clear call, values can overlap the other calls; inactive = above about -39%
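Inhibition of viral replication was scored as loss of reporter luminescence in HFFs infected with HCMV-luciferase (MOI 1 PFU/cell) for 72 h; compounds tested at 2 doses, normalized to buffer and Salinomycin controls.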
Hits are given with their value; n = inactive; u = inconclusive; x = not tested or not shown; + = active, no number. This is a sample that favours compounds with a hit; in the whole collection about 8% have one here.

SMILES	SARS PLpro yeast	FMDV inh	LASV entry inh	HCV inhibitor	Marburg entry inh	HCMV antiviral
COc1ccc(N2CC(C)(C)C[C@H]2/C=C/C(=O)OC(C)(C)C)cc1	x	x	x	x	x	n
CCOc1cc(CN2CCC(CO)(Cc3cccc(C(F)(F)F)c3)CC2)ccc1OC	n	n	n	u	4.47µM	n
COc1ccc(N2CCN(C(=O)NCc3ccc(OC)c(OC)c3)CC2)cc1	n	n	x	n	n	-68
O=C(CCN1C(=O)C2C3C=CC(C3)C2C1=O)Nc1nccs1 (stereo not given)	n	n	n	n	n	-69.0
CCOC(=O)c1cnc2c3c(noc13)CCC2	x	x	x	x	x	-101.4
COc1cccc(-c2c(-c3cc(OC)cc(OC)c3)n(C)c3ccc(-c4ccc5[nH]ccc5c4)cc23)c1	n	n	x	u	n	n
COc1ccc(-c2cc(N3C(=O)Nc4ccccc4N3O)n[nH]2)cc1OC	n	n	u	n	n	n
CCCc1nc2oc3c(Cl)ncnc3c2c2c1CCCC2	n	14µM	n	n	n	n
Cn1c(=O)c2c(SCC(=O)N3CCCc4ccccc43)nc(CC(C)(C)C)nc2n(C)c1=O	n	22.4µM	x	u	x	x
CS(=O)(=O)Nc1ccc(C2=NN(C(=O)C3CCCCC3)C(c3cccs3)C2)cc1 (stereo not given)	n	20µM	u	n	u	-62
O=C(CNC(=O)c1cccc(Br)c1)N/N=C/c1ccc2c(c1)OCO2	n	n	n	n	n	-74.2
CCOC(C(=O)OC[C@@H](O)CN(CC)CC)(c1ccccc1)c1ccccc1	x	x	x	x	n	x
Cc1ccc(C(=O)N2CC(C)SC2=Nc2cccc(S(=O)(=O)N(C)C)c2)cc1 (stereo not given)	n	n	3.16µM	n	n	n
Cc1ccc(C)c(NC(=S)NC(NC(=O)OCc2ccccc2)C(Cl)(Cl)Cl)c1 (stereo not given)	n	n	n	u	u	n
O=c1[nH]c(=O)n(-c2ccc(F)cc2)c2c1C(C(F)(F)F)(C(F)(F)F)N=C(c1ccc(F)cc1)N2	n	10µM	u	13µM	u	-99
c1ccc(-c2nc3n(c2-c2ccc4c(c2)OCO4)CCC3)nc1	x	x	9.96µM	x	x	x
O=C(COc1ccc(Cl)cc1)Nc1nc(-c2ccc(S(=O)(=O)N3CCOCC3)cc2)cs1	n	u	u	11µM	u	n
Cc1ccc(NS(=O)(=O)c2ccc(Cl)c(C(=O)Nc3ccccc3-c3nc4ccccc4[nH]3)c2)cc1C	n	n	u	3.5µM	u	-85
CCC(c1nnnn1CS(=O)(=O)c1ccc(C)cc1)N1CCN(c2nc3ccccc3s2)CC1 (stereo not given)	n	x	u	u	8.2µM	-64
COc1ccc(/C=C/C(=O)OCC(=O)Nc2ccc(S(N)(=O)=O)cc2)cc1OC	n	n	x	n	x	n
COC(=O)C1CCCCN1Cc1ccc2c(c1)CN(Cc1cn[nH]c1-c1ccc(F)cc1)CCO2 (stereo not given)	x	n	x	x	x	x
COc1ccc(C(=O)c2oc3ccccc3c2NC(=O)c2cc(=O)c3ccc(C)cc3o2)cc1Cl	x	n	n	x	u	n
CCOc1ccc2nc(N(Cc3cccnc3)C(=O)c3ccco3)sc2c1	x	n	n	x	x	n
O=C(Nc1ccc(Cl)cc1Cl)c1cccc(N2C(=O)C=CC2=O)c1	n	n	x	n	n	-73
Cc1ccccc1NC(=O)c1c(NC(=O)C(C)Oc2cccc(Cl)c2)sc2c1CCCC2 (stereo not given)	x	n	n	x	x	n
SMILES	SARS PLpro yeast	FMDV inh	LASV entry inh	HCV inhibitor	Marburg entry inh	HCMV antiviral
COc1ccc(NS(=O)(=O)c2cc(NC(=O)c3cccc(OCc4c(C)noc4C)c3)ccc2OC)cc1	n	n	u	u	u	-65
COc1ccc(Nc2cc3[nH]c(-c4cccc(C(F)(F)F)c4)cc3cn2)cc1OC	x	x	x	x	x	n
COc1ccc(-c2nnc(SCC(=O)/C(C#N)=C(\C)N)o2)cc1	n	n	u	u	u	n
N#Cc1ccc(-c2cn(-c3ccccc3)c3[n+]2CCCS3)cc1	n	n	n	n	n	n
Cc1nn(-c2ccccc2)c(-n2cccc2)c1C(=O)NCCCN1CCN(c2ccccc2F)CC1	x	n	u	x	u	n
O=C1CC(c2ccc(F)cc2)CC2=C1C(c1ccc([N+](=O)[O-])o1)Nc1ccccc1N2 (stereo not given)	n	n	u	u	10µM	n
O=C(NCc1ccccn1)C(=O)N/N=C/c1ccc2c(c1)OCO2	n	n	x	n	x	-90.5
COc1nc(Nc2ccc(O)cc2)nc(OC(C(F)(F)F)C(F)(F)F)n1	n	u	u	u	n	u
COC(=O)c1ccc2c(=O)n(CCCCCC(=O)NCCc3ccccc3)c(=O)[nH]c2c1	x	n	n	x	x	n
Cc1ccc(SCc2ccc(C(=O)NCc3ccncc3)cc2)cc1	n	x	n	n	u	-77.6
CC1CCCc2sc3ncn(N)c(=N)c3c21 (stereo not given)	n	n	n	u	n	-63.2
